TGFb SMAD3 inh = TGF-b pathway inhibition; HepG2 CAGA-GFP TGF-b/SMAD3 reporter, GFP fluorescence, 18 h; TGF-beta stimulated, 500 pg/mL final; Potency, µM (top dose mostly 46.1 µM), inactives show at the highest dose activity, negative = inhibition, most hits filed as inhibitors; hit rate 1.2% among 410,000; AID 588855; note: % is set by controls: 0 for no effect and ±100 for the full control effect; nearly all actives have a fitted effect of over 65% in size
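HEPG2 CAGA-GFP cells (1000/well, DMEM with 1% FBS) were pre-incubated 2 h at 37 degrees C, given compound by pin tool, then stimulated with TGF-beta at 500 pg/mL final for 18 h before per-cell GFP fluorescence imaging.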
A549 tox = kills or reduces viability of A549 cells in Nrf2 counter-screen; hit rate 0.16% among 390,000; AID 504648; A549 ARE-Fluc cells, CellTiter-Fluor viability, 18-24 h; Potency, µM (doses to about 46 µM), without a hit: at the top dose activity change, negative = cytotoxicity, actives largely listed as inhibitors; note: % is set by controls: 0 for no effect and ±100 for the full control effect
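Cytotoxicity counterscreen: CellTiter-Fluor fluorescence was measured in A549 ARE_Fluc cells after 18-24 h of compound exposure in a concentration series. The subsequent BugLite luminescent read reports ARE-luciferase activity.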
Nrf2 activator = activates Nrf2 signaling | AREc32 ARE-luciferase reporter (MCF7-derived line), luminescence, 24 h | Potency, µM (titrated, usually from 46.1 µM), without a hit: at the top dose activation, most hits filed as activators | hit rate 0.31% among 410,000 | AID 624171; note: % of control where 0% means no effect; nearly all actives have a fitted effect of over 65% in size
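Each well held 1000 AREc32 cells, which were incubated with compound for 24 hr at 37 deg C after overnight attachment, and ARE reporter activity was quantified by firefly luciferase luminescence.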
HepG2 viability = counter-screen for TGF-b inhibitors: cytotoxicity in HepG2 cells; HepG2 CAGA-GFP viability, ATP luminescence, 18 h; Potency, µM (titrated, usually from 46.1 µM), inactives show top-dose activity change, negative = cytotoxicity, most hits filed as cytotoxic; hit rate 0.76% among 410,000
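HepG2 CAGA-GFP cells (1000/well, DMEM with 1% FBS) received compound, then TGF-beta at 500 pg/mL final, and were incubated 18 hours at 37 degrees C. Viability was read by CellTiter-Glo luminescence. Media-only wells were set as complete cell-killing and DMSO as no toxicity.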
Nrf2 block = Nrf2 pathway inhibition; A549 ARE-Fluc reporter, luciferase luminescence, 18-24 h; Potency, µM (highest dose often 46 µM), for inactives: at the top dose activity change, negative = inhibition, most hits filed as inhibitors; hit rate 2.1% among 360,000; note: % is set by controls: 0 for no effect and ±100 for the full control effect; nearly all actives have a fitted effect of over 60% in size
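A549 ARE_Fluc cells, 5000/well, 5% FBS OPTI-MEM; compounds in dose-response, 18-24 h at 37 °C/5% CO2; CellTiter-Fluor viability read (Ex 405/Em 525), then BugLite luciferase luminescence = Nrf2 activity.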
The depositor's hits bear a star; ! = a repeat was not active; [ ] = remark or other dose. This is a sample that favours compounds with a hit; in the whole collection about 3.6% have one here. Calls come from the whole dose curve; as a rule, active = well fitted curve in the direction sought with a large enough effect; inconclusive = small, poorly fitted or top-dose-only effect, or another doubt; inactive = no such curve, though single readings can be large; an effect the other way counts as inactive or inconclusive. Potency is the fitted concentration of half-maximal effect.

Results for CCOC(=O)C1CCCN(C2CC(=O)N(c3ccc(N4C(=O)CC(N5CCCC(C(=O)OCC)C5)C4=O)cc3)C2=O)C1 (configuration not stated) ?
TGFb SMAD3 inh: 0%; A549 tox: -6%; Nrf2 activator: 0%; HepG2 viability: 8%; Nrf2 block: 5%

Results for O=S(=O)(c1ccc(Cl)nc1)N1CCC(Cc2ccccc2)CC1 ?
TGFb SMAD3 inh: 15%; A549 tox: 5%; Nrf2 activator: 0%; HepG2 viability: 3%; Nrf2 block: 21%

Results for CCCNC(=O)c1ccc(-n2c(-c3ccccc3)cc3c2CCC(C)C3)cc1 (configuration not stated) ?
TGFb SMAD3 inh: inconclusive; A549 tox: -15%; Nrf2 activator: 11µM*; HepG2 viability: -18%; Nrf2 block: inconclusive

How did O=C(NC(=S)Nc1ccc2oc(-c3ccncc3)nc2c1)c1ccccc1F do in these assays?
TGFb SMAD3 inh: 0%; A549 tox: 4%; Nrf2 activator: 0%; HepG2 viability: 8%; Nrf2 block: -1%

What do the screens show for `CC(C)NC(=O)c1ccc(NC(=O)CC2SC(N3CCCC3)=NC2=O)cc1` (configuration not stated)?
TGFb SMAD3 inh: 8%; A549 tox: -6%; Nrf2 activator: -1%; HepG2 viability: 15%; Nrf2 block: 12%

How did COC1=CC(=O)c2c(ccc3ncnc(N)c23)C1=O do in these assays?
TGFb SMAD3 inh: 0.89µM*; A549 tox: 7.3µM*; Nrf2 activator: -3%; HepG2 viability: 1.4µM*; Nrf2 block: 4.6µM*

What do the screens show for `COc1ccc(-c2cn[nH]c2-c2ccc(OCc3ccccc3F)cc2O)cc1OC`?
TGFb SMAD3 inh: 16µM*; A549 tox: 2%; Nrf2 activator: -1%; HepG2 viability: -88%; Nrf2 block: -4%

What do the screens show for `COC(=O)c1cnc(Nc2nc(C(N)c3ccccc3Cl)cs2)nc1C(F)(F)F` (configuration not stated)?
TGFb SMAD3 inh: 18µM*; Nrf2 activator: -2%; HepG2 viability: -87%

Results for Cc1ccc(S(=O)(=O)NCCCN2CCOCC2)cc1C ?
TGFb SMAD3 inh: -17%; A549 tox: 0%; Nrf2 activator: 0%; HepG2 viability: -3%; Nrf2 block: 7%

What do the screens show for `COc1ccc(OC)c(CNC(=O)C2CCCCN2S(=O)(=O)c2ccc(F)cc2)c1` (configuration not stated)?
TGFb SMAD3 inh: 7.9µM*; A549 tox: -2%; Nrf2 activator: 4%; HepG2 viability: -16%; Nrf2 block: 29%

Results for CCN1CCN(CC(=O)Nc2ccc(Cl)c(Cl)c2)C(=O)C1=O ?
TGFb SMAD3 inh: 2%; A549 tox: 0%; Nrf2 activator: 0%; HepG2 viability: -4%; Nrf2 block: 15%

How did CCOC(=O)c1cc(CC)sc1NC(=O)CN1CCN(C(=O)c2ccco2)CC1 do in these assays?
TGFb SMAD3 inh: -14%; A549 tox: inconclusive; Nrf2 activator: 4%; HepG2 viability: -2%; Nrf2 block: 21µM*

Results for COc1ccc(C2c3[nH]c4ccc(OC)cc4c3CCN2C(=O)Nc2ccccc2)cc1 (configuration not stated) ?
TGFb SMAD3 inh: 8.9µM*; A549 tox: inconclusive; Nrf2 activator: 0%; HepG2 viability: -23%; Nrf2 block: 15µM*

How did CCN1CCN(CCCNC(=O)c2ccc3c(c2)NC(=O)/C(=C\c2cccc(C)c2)S3)CC1 do in these assays?
TGFb SMAD3 inh: inconclusive; A549 tox: 10%; Nrf2 activator: -5%; HepG2 viability: 13µM*; Nrf2 block: 5%

How did CCS(=O)(=O)N1Cc2ccccc2CC1C(=O)Nc1nc2ccccc2s1 (configuration not stated) do in these assays?
TGFb SMAD3 inh: 9%; A549 tox: 4%; Nrf2 activator: -1%; HepG2 viability: -6%; Nrf2 block: inconclusive

What do the screens show for `Nc1c(C(=O)N/N=C/c2ccc(Cl)cc2)cnn1-c1ccccc1`?
TGFb SMAD3 inh: 0%; A549 tox: 1%; Nrf2 activator: 4%; HepG2 viability: 12%; Nrf2 block: 6%

What do the screens show for `CCCc1nc2ccccc2c(C(=O)OCC(=O)N2CCc3ccccc32)c1CC`?
TGFb SMAD3 inh: inconclusive; A549 tox: -5%; Nrf2 activator: -1%; HepG2 viability: 4%; Nrf2 block: inconclusive

What do the screens show for `COc1cc2oc3ccccc3c(=O)c2cc1OC`?
TGFb SMAD3 inh: -23%; A549 tox: -1%; Nrf2 activator: 10µM*; HepG2 viability: -28%; Nrf2 block: 7%

What do the screens show for `Cc1ccc(OCC(O)CNC2CCCC2)c(C)c1` (configuration not stated)?
TGFb SMAD3 inh: -3%; A549 tox: -6%; Nrf2 activator: 0%; HepG2 viability: -4%; Nrf2 block: 3%

Results for C=C1C(=O)O[C@@H]2[C@H]3O[C@]3(C)CC/C=C(\C)CC[C@@H]12 ?
TGFb SMAD3 inh: 13µM*; A549 tox: -12%; Nrf2 activator: inconclusive; HepG2 viability: 13µM*; Nrf2 block: -9%

What do the screens show for `COc1ccc(/C=C/c2ccccc2)cc1C1C2C=CCC(C)C2C(=O)N1Cc1ccccc1` (configuration not stated)?
TGFb SMAD3 inh: -2%; A549 tox: 12%; HepG2 viability: 15%; Nrf2 block: inconclusive

What do the screens show for `O[C@H]1C[C@H](c2ccccc2)N(Cc2cccs2)C[C@@H]1n1cc(-c2ccc(F)cc2)nn1`?
TGFb SMAD3 inh: inconclusive; Nrf2 activator: -3%; HepG2 viability: 11µM*

How did COc1ccccc1NC(=O)Nc1nc(CC(=O)N2CCN(c3ccccc3)CC2)cs1 do in these assays?
TGFb SMAD3 inh: -18%; A549 tox: -15%; Nrf2 activator: 2%; HepG2 viability: -5%; Nrf2 block: 7.3µM*

What do the screens show for `Cc1cc(C(=O)CSc2nc3ccccc3o2)c(C)n1C1CC1`?
TGFb SMAD3 inh: -17%; A549 tox: inconclusive; Nrf2 activator: 1%; HepG2 viability: -16%; Nrf2 block: inconclusive

Results for COc1ccccc1NS(=O)(=O)c1ccc(N/N=C/c2c(C)nn(-c3ccccc3)c2N2CCCC2)c([N+](=O)[O-])c1 ?
TGFb SMAD3 inh: 25%; A549 tox: inconclusive; Nrf2 activator: 0%; HepG2 viability: 33%; Nrf2 block: inconclusive

How did CC(C)NC(=O)N(C)C[C@H]1Oc2c(NS(=O)(=O)c3cccs3)cccc2C(=O)N([C@H](C)CO)C[C@@H]1C do in these assays?
TGFb SMAD3 inh: -5%; A549 tox: 0%; Nrf2 activator: 0%; HepG2 viability: 5%; Nrf2 block: 2%

What do the screens show for `Cc1cc(Nc2ccccc2)n(-c2nc3ccccc3[nH]2)n1`?
TGFb SMAD3 inh: inconclusive; A549 tox: -8%; Nrf2 activator: 10%; HepG2 viability: -5%; Nrf2 block: 16µM*

What do the screens show for `Cc1ccc2c(c1)c(=O)c1ccccc1n2CCCC(=O)Nc1ccc(C)c(F)c1`?
TGFb SMAD3 inh: 6.3µM*; A549 tox: -19%; Nrf2 activator: 0%; HepG2 viability: -17%; Nrf2 block: inconclusive

Results for COc1c(C)cc(NS(=O)(=O)c2ccc3c(c2)OCCO3)cc1C ?
TGFb SMAD3 inh: -16%; A549 tox: -10%; Nrf2 activator: 6%; HepG2 viability: -28%; Nrf2 block: 23µM*

From PubChem BioAssay
